Screening results (PubChem BioAssay)
Only a selection was taken, and hits are over-represented in it overall.
Cycloheximide cs = counter-screen hit for Shiga toxin inhibitors, cycloheximide; 300,000 compounds, 12% hits; cell reporter, cycloheximide protein synthesis inhibition counterscreen; AID 2314; max response, %; in the data active = max response mostly above about 13%, no sharp cut-off; inactive = mostly below about 14%; also: read at 38.3 µM for the half of the compounds with a filed dose; 0% is about no effect
LmPK inhibitor = blocks Leishmania mexicana pyruvate kinase activity | AID 1721 | purified LmPK, Kinase-Glo ATP luminescence, 1 h | Potency, µM (series often up to 57.5 µM), for the others: at the highest dose activity change, negative = inhibition, usual class: inhibitors | Q27686 | 290,000 compounds, 0.37% hits; active = well fitted curve in the direction sought with a large enough effect; inconclusive = small, poorly fitted or top-dose-only effect, or another doubt; inactive = no such curve, though single readings can be large; an effect the other way counts as inactive or inconclusive; also: potency is read from the fitted curve at half-maximal effect; % is scaled to controls: 0 for no effect and ±100 for the full control effect
Target sequence (Q27686 whole entry, looked up): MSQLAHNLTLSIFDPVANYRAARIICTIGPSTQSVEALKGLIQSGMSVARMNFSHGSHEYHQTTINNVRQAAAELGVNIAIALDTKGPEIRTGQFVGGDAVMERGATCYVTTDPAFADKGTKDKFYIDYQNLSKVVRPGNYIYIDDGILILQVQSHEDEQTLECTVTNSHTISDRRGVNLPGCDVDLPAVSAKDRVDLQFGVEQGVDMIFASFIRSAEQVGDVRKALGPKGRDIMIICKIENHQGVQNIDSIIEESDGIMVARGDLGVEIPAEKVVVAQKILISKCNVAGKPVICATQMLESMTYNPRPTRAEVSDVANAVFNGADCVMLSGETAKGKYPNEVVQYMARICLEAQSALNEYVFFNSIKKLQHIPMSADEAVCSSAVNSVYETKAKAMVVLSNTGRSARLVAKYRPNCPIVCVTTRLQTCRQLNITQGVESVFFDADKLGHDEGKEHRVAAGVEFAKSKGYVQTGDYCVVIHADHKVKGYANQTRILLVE
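0.1 nM LmPK, 0.5 mM PEP, 0.1 mM ADP; 50 mM imidazole pH 7.2, 7 mM MgCl2, 50 mM KCl; 1 h RT. Kinase-Glo luminescence readout, normalized to no-enzyme (full inhibition) and uninhibited wells.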
SARS PLP yeast = inhibitors of SARS-CoV papain-like protease in yeast. S. cerevisiae expressing SARS-CoV PLpro, growth rescue. Potency, µM (series often up to 32.9 µM), for the others: top-dose activity, positive = growth rescue, most hits filed as activators. 330,000 compounds, 0.19% hits. AID 485353; also: potency is read from the fitted curve at half-maximal effect; 0% is about no effect; nearly all actives have a fitted effect of over 55% in size
NS1 function inh = blocks influenza NS1 protein function. Potency, µM (highest dose often 46.1 µM), for the others: at the highest dose activity, positive = more growth. 270,000 compounds, 0.4% hits. AID 2326; also: potency is read from the fitted curve at half-maximal effect; actives are rising curves; nearly all actives have a fitted effect of over 50% in size
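S. cerevisiae expressing influenza A NS1, grown in glucose, washed, then diluted 1:100 into pH 6.0 -URA galactose medium with 23 nl compound. Growth recovery read as OD600; NS1-free strain serves as control.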
Tb PYK inh = T. brucei pyruvate kinase inhibition; TbPYK enzyme, Kinase-Glo Plus ATP luminescence, 45 min; 410,000 compounds, 0.12% hits; Potency, µM (doses to about 76.8 µM), for the others: at the top dose activity, negative = inhibition, actives largely listed as inhibitors; active = well fitted curve in the direction sought with a large enough effect; inconclusive = small, poorly fitted or top-dose-only effect, or another doubt; inactive = no such curve, though single readings can be large; an effect the other way counts as inactive or inconclusive; also: potency is read from the fitted curve at half-maximal effect; % is scaled to controls: 0 for no effect and ±100 for the full control effect; nearly all actives have a fitted effect of over 50% in size
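Screened from lowest to highest concentration, compounds were pinned into TbPYK/substrate mixtures, and ADP (130 uM final) was added. Plates sat at room temperature for 45 min prior to Kinase-Glo Plus detection by luminescence.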
Shiga toxin inh = blocks Shiga toxin action in Vero cells. Vero cells, Shiga toxin protein synthesis inhibition reporter. inhibition, % at 38.7 µM. 290,000 compounds, 9.2% hits; in the data active = inhibition mostly above about 28%, no sharp cut-off; inactive = mostly below about 43%; also: 0% is about no effect
Active calls of the source: *; [ ] = another dose, or the depositor's remark. Unless noted, calls follow the shape of the full dose curve.

CCCNC(=O)C1CCN(S(=O)(=O)c2ccc3c(c2)CCCN3C(C)=O)CC1 was read as Tb PYK inh 0.7%.
CCCCC1=NN(C(=O)c2ccncc2)C(O)(C(F)(F)F)C1 (configuration not stated) was read as Cycloheximide cs -1.1, LmPK inhibitor 1.9%, SARS PLP yeast -0.1%, NS1 function inh 3.5%, Tb PYK inh -1.8% and Shiga toxin inh 2.9.
`Cc1ccc(Cn2nnc3c(=O)[nH]c(C4CCN(S(=O)(=O)c5ccccc5)CC4)nc32)cc1` gave Cycloheximide cs -4.2, LmPK inhibitor 3.0%, SARS PLP yeast 1.6%, NS1 function inh inconclusive, Tb PYK inh -12.1% and Shiga toxin inh -22.0.
O=C(Nc1ccncc1)Nc1cccc(Cl)c1 was read as Cycloheximide cs 16.3*, LmPK inhibitor 1.2%, SARS PLP yeast -2.0%, NS1 function inh -11.9%, Tb PYK inh -2.5% and Shiga toxin inh 20.2.
Screening CN(C)c1ccc(NC(=O)c2ccc3nc[nH]c3c2)cc1 returned Cycloheximide cs 51.4*, LmPK inhibitor 0.1%, SARS PLP yeast 1.8%, NS1 function inh -0.6%, Tb PYK inh -13.9% and Shiga toxin inh 137.6*.
`COC(=O)c1ccc(NC(=O)c2ccc(NC(=O)C3CCCO3)cc2)cc1` (configuration not stated) gave Cycloheximide cs 6.8, LmPK inhibitor 2.8%, SARS PLP yeast -1.8%, Tb PYK inh 2.7% and Shiga toxin inh -13.0.
`CC(C)(C)c1ccc(S(=O)(=O)NCC(=O)Nc2ccc(-c3nc4ccccc4s3)cc2)cc1` gave Cycloheximide cs 38.0*, LmPK inhibitor 4.4%, SARS PLP yeast 1.5%, NS1 function inh 6.2%, Tb PYK inh 0.8% and Shiga toxin inh 123.1*.
Screening N/C(=N\c1nc2ccccc2o1)NC(=O)/C=C/c1ccccc1 returned Cycloheximide cs 0.2, LmPK inhibitor 3.1%, SARS PLP yeast -1.2%, NS1 function inh -1.5%, Tb PYK inh -1.3% and Shiga toxin inh -7.2.
CCOc1ccc(NC(=O)Cn2sc3nc(C)cc(C)c3c2=O)cc1 was read as Cycloheximide cs -1.6, LmPK inhibitor -16.1%, SARS PLP yeast -4.4%, NS1 function inh 11.8%, Tb PYK inh 5.62µM* and Shiga toxin inh 14.6.
For CCCc1cc(C(=O)Cc2nc3ccccc3s2)c(O)cc1O the results were Cycloheximide cs 11.7, LmPK inhibitor -2.7%, SARS PLP yeast 4.6%, NS1 function inh 9.9%, Tb PYK inh -12.9% and Shiga toxin inh 24.2.
Screening COc1ccc(-c2cc3c(c4c2ccn4C)C2CCC3C2)cc1OC (configuration not stated) returned Tb PYK inh -4.1%.
`CCOC(=O)C(C)On1c(-c2ccc(Cl)cc2)nc2ccc([N+](=O)[O-])cc21` (configuration not stated) gave Cycloheximide cs 32.7, LmPK inhibitor 7.4%, SARS PLP yeast -35.2%, NS1 function inh -9.8%, Tb PYK inh -7.4% and Shiga toxin inh 129.3.
Screening COc1ccccc1-n1cnc2sc(-c3ccccc3)cc2c1=O returned Cycloheximide cs 25.4, LmPK inhibitor -2.5%, SARS PLP yeast -0.5%, NS1 function inh 3.9%, Tb PYK inh 4.5% and Shiga toxin inh 71.2.
Screening O=C(Nc1ccc(Nc2ccccc2)cc1)c1ccccc1 returned Tb PYK inh 5.4%.
Screening Cc1ccc(Nc2nc(CSc3n[nH]c(N)n3)cs2)cc1 returned Cycloheximide cs 31.4*, LmPK inhibitor -8.3%, SARS PLP yeast -0.8%, NS1 function inh -6.4%, Tb PYK inh -13.9% and Shiga toxin inh 66.2*.
`O=C(CSc1nnc(-c2ccccc2Cl)o1)N1CCCc2ccccc21` gave Tb PYK inh 1.6%.
`Oc1ccc(N=Nc2ccc3c(c2)OCCO3)c2ncccc12` gave Cycloheximide cs 47.6*, LmPK inhibitor -10.2%, SARS PLP yeast 3.6%, NS1 function inh -50.1%, Tb PYK inh -9.0% and Shiga toxin inh 95.3*.
Screening Cc1cccc(Cc2c(C)nc3nc(SCC(=O)NCc4ccc(F)cc4)nn3c2C)c1 returned Tb PYK inh 0.3%.
Screening COCCNc1nnc(SC(C)C(=O)Nc2ccc(-c3nc4ccc(C)cc4s3)cc2)s1 (configuration not stated) returned Cycloheximide cs 28.2*, LmPK inhibitor -0.4%, SARS PLP yeast 16.7%, NS1 function inh 28.7%, Tb PYK inh -2.7% and Shiga toxin inh 93.2*.
For O=C(Oc1ccccc1)N1CCC2(CC1)CCN(c1ccccc1)CC2 the results were Tb PYK inh 4.5%.
`COCCn1c(C)cc(C(=O)COc2nc3ccccc3nc2C)c1C` gave Cycloheximide cs 1.0, LmPK inhibitor 0.2%, SARS PLP yeast 6.8%, NS1 function inh 0.2%, Tb PYK inh -2.2% and Shiga toxin inh 0.5.
For O=C(Nc1ccn(CCCNC2CCN(Cc3ccccc3)CC2)c(=O)n1)OCc1ccccc1 the results were Tb PYK inh -9.9%.
Screening Oc1cccc(/C=N/N2CCN(c3ccccn3)CC2)c1 returned Cycloheximide cs 39.7*, LmPK inhibitor -5.4%, SARS PLP yeast 0.4%, NS1 function inh -6.3%, Tb PYK inh -7.7% and Shiga toxin inh 127.8*.
O=C(NCc1ccccc1)c1ccc(Cl)cc1 was read as Cycloheximide cs 17.4, LmPK inhibitor -0.7%, SARS PLP yeast -0.1%, NS1 function inh -2.9%, Tb PYK inh 4.3% and Shiga toxin inh 11.6.
For O=C(c1ccc2ccccc2n1)N1CCN(c2ccccc2)CC1 the results were Cycloheximide cs -3.4, LmPK inhibitor 5.3%, SARS PLP yeast -1.0%, NS1 function inh -5.6%, Tb PYK inh 0.4% and Shiga toxin inh -5.0.
`Cc1[nH]c2ccccc2c1/C=N/NC(=O)CCC(=O)Nc1ccccc1` gave Cycloheximide cs -1.4, LmPK inhibitor 7.0%, SARS PLP yeast 0.0%, NS1 function inh -2.1%, Tb PYK inh 3.9% and Shiga toxin inh 10.5.
For Cc1ccccc1C(=O)Nc1ccnn1C1CCN(C(C)Cc2ccccc2F)CC1 (configuration not stated) the results were Cycloheximide cs -2.9, LmPK inhibitor -0.1%, SARS PLP yeast -2.8%, NS1 function inh -6.3%, Tb PYK inh 1.4% and Shiga toxin inh -3.5.
For CN(c1ccc(C(=O)NCCSC(C)(C)C)cc1)S(C)(=O)=O the results were Cycloheximide cs 37.3*, LmPK inhibitor -0.1%, SARS PLP yeast 2.8%, NS1 function inh 5.8%, Tb PYK inh -2.3% and Shiga toxin inh 139.5*.
`CC1=NN(C(=O)c2ccoc2C)C(O)(C(F)(F)F)C1` (configuration not stated) gave Cycloheximide cs 50.1*, LmPK inhibitor -2.5%, SARS PLP yeast 0.5%, NS1 function inh -0.5%, Tb PYK inh -2.7% and Shiga toxin inh 44.1*.
`Cc1occc1C(=O)N/N=C/c1cccnc1` gave Cycloheximide cs 24.7*, LmPK inhibitor inconclusive, SARS PLP yeast -11.0%, NS1 function inh 4.3%, Tb PYK inh -4.2% and Shiga toxin inh 74.5*.
O=C(Nc1cccnc1)c1ccc2snnc2c1 was read as Cycloheximide cs 21.0, LmPK inhibitor 0.9%, SARS PLP yeast 2.2%, NS1 function inh -11.6%, Tb PYK inh -6.9% and Shiga toxin inh -1.0.
`COCCCNC(=O)c1ccc(S(=O)(=O)c2ccc(C)cc2)c(NC(C)=O)c1` gave Cycloheximide cs -5.0, LmPK inhibitor -4.9%, SARS PLP yeast 1.2%, NS1 function inh 5.6%, Tb PYK inh -10.1% and Shiga toxin inh 4.0.
Cc1cc(C)cc(C(=O)NCC(=O)OCC(=O)NCc2ccco2)c1 was read as Cycloheximide cs -0.8, LmPK inhibitor 3.3%, SARS PLP yeast -0.4%, Tb PYK inh -2.8% and Shiga toxin inh -2.4.
`COc1ccc(-c2nc3cnc(N4CCOCC4)nc3n(CCC#N)c2=O)cc1` gave Tb PYK inh -7.0%.
